Data on 14 compounds can be found in PubChem BioAssay (EPA / NIEHS).

Molecules are shown by their SMILES. The source made the active and inactive calls. Rule for the calls: active = hit-call score of the fitted dose curve at least 0.9, where 1 is the maximum; inactive = score below 0.9.

The test is described as follows: CCTE_Padilla_ZF_Score.Living: CCTE's 144 Hour Post-fertilization zebrafish Assay Score for Viability, Padilla Lab (AID 2284410).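 Note: larval death at 6 dpf judged by absent heartbeat or coagulation.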 As for the experimental part:
CCTE_Padilla_ZF_Phenotype_Score is a whole embryo, multiplexed assay using zebrafish ova exposed for 144 hours post fertilization on a 96-well plate.CCTE_Padilla_ZF_Score.Living is one of one assay component(s) measured or calculated from the CCTE_Padilla_ZF_Phenotype_Score assay. It is designed to make measurements of zebrafish development as detected with brightfield microscopy of developing zebrafish embryos.Data from the assay component CCTE_Padilla_ZF_Score.Living was analyzed into 1 assay endpoints. This assay endpoint, CCTE_Padilla_ZF_Score.Living, was analyzed in the positive analysis fitting direction relative to DMSO as the negative control and baseline of activity. Using a type of viability reporter, gain-of-signal activity can be used to understand changes in developmentals as they relate to the whole embryo. To generalize the intended target to other relatable targets, this assay endpoint is annotated to the zebrafish development intended target family, where the subfamily is embryonic mortality.
Zebrafish husbandry: Wild type adult zebrafish (Danio rerio; undefined outbred stock obtained from Aquatic Research Organisms, Hampton, NH, 03842) were housed in an AAALAC-approved animal facility at 28C with a 14:10 h light: dark cycle (lights on at 08:30 h). Adult fish (2-3 females per male; density = 15-20 adults per tank) were kept in one of several 9-liter (L) flow-through colony tanks (Aquaneering Inc., San Diego, CA). All adults in a colony tank were placed in a 2 L (static) breeding tank (Aquatic Habitats, Apopka, FL) one hour prior to light onset. Typically, adults from two to three colony tanks were mated on the same day. Two hours after light onset the adults were returned to the colony tank. All embryos were gathered from each breeder tank, pooled, and placed in a 28C water bath for 2 h, followed by two washes with 0.06% bleach (v/v) in 10% Hanks' Balanced Salt Solution (13.7 mM NaCl 0.54 mM KCl, 25 uM Na2HPO4, 130 uM CaCl2 100 um MgSO4 and 420 um NaHCO3,), hereafter referred to as Hanks' solution, for 5 min in order to remove any residual bacteria or fungi. Immediately following washing, the embryos were examined, and healthy embryos were separated from dead or unfertilized eggs and moved into fresh Hanks'. Chemical exposures: Zebrafish embryos were exposed in 96-well plates. Between 6- and 8-hours post fertilization (hpf), healthy embryos (with chorions) were transferred, one embryo per well, into 96 well (0.5 mL) microtiter plates (Cell Culture-Treated, Flat-Bottom Microplate 96 well [Corning Costar, Kennebunk, ME; Cat 09-761-145]) filled with 200 uL of Hanks' solution. A random number generator was used to assign the order in which the rows of embryos were plated in 96 well plates each week. After plating, the embryos were dosed with 0.8 uL of the chemical dosing solution then immediately sealed with AlumaSeal II (Excel Scientific Inc, Victorville, CA) to prevent volatilization of the chemicals, and then placed in a leakproof secondary container. These containers were placed in an incubator maintained on a 14:10 h light: dark cycle at 26C for rearing. On 5 dpf, live larvae were gently moved out of the plate with test chemicals and into a new 96 well mesh plate (Millipore Corp., Bedford, MA) with just the Hanks' solution. Once within the mesh well plate, the animals were rinsed with 400 uL of fresh Hanks' three times, and then the plates were covered with a non-adhesive material (Microseal A, BioRad, Hercules, CA), plate lid added, and then plate sides wrapped in Parafilm (PM992, Bermis Company, Neenah, WI), and returned to the incubator. […]
For `O=C(O)C(F)(F)OC(F)(F)C(F)(F)OC(F)(F)F`, the compound was classed as inactive.

Consider `O=S(=O)(F)C(F)(F)C(F)(F)C(F)(F)C(F)(F)C(F)(F)C(F)(F)C(F)(F)C(F)(F)F`, for which the result was inactive.

Consider `OCC(F)(F)OC(F)(F)C(F)(F)OC(F)(F)C(F)(F)OC(F)(F)F`, for which the AC50 was 88.8 µM (active).

On to `O=C(O)C(F)(F)C(F)(F)C(=O)O`, for which the result was inactive.

With `O=C(O)C(F)(F)OC(F)(F)C(F)(F)OC(F)(F)C(=O)O`, the result was inactive.

Turning to `CC(O)C(F)(F)C(F)(F)F` (centres undefined), the result was inactive.

On to `FC(F)(F)C(F)(C(F)(F)F)C(F)(F)C(F)(F)CC1CO1` (centres undefined), for which the compound was called inactive.

In the case of `NC(=O)C(F)(F)C(F)(F)F`, the result was inactive.

For `OCC(F)(F)OC(F)(F)C(F)(F)OC(F)(F)CO`, the compound was called inactive.

In the case of `O=C(O)C(F)(OC(F)(F)C(F)(F)C(F)(F)F)C(F)(F)F` (centres undefined), the outcome was inactive.

As to `C=CC(=O)OCC(F)(F)C(F)F`, the concentration at half-maximal activity (AC50) is 20.7 µM (active).

Turning to `OCC(F)(F)OC(F)(F)C(F)(F)OC(F)(F)C(F)(F)OC(F)(F)CO`, the concentration at half-maximal activity (AC50) is 32.1 µM (active).

`COC(=O)C(F)(F)C(F)(F)OC(F)(C(F)(F)F)C(F)(F)OC(F)=C(F)F` (centres undefined): the result was inactive.

For `O=C(O)C=CC(F)(C(F)(F)F)C(F)(F)F`, the compound was called inactive.

By AC50 is commonly meant the midpoint of the concentration-response curve, whichever way the signal moves.
